From PubChem BioAssay
Calls of active or inactive are those of the source.

Legend:
Albumin (Bos taurus) = Albumin (Bos taurus) (UniProt P02769); assay: compounds binding labelled BSA control protein – biochemical, small-molecule microarray, Alexa647 label, 635/667 nm fluorescence, artefact control for SMM control protein annotation, profiling panel (AID 1118); details: BSA-A647 binding, fluorescence 635 nm, higher = more signal;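 also: score merges 667 nm emission intensity and signal-to-noise per printed compound spot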
[1] = probe aXIP binding to arrayed compounds – biochemical, NeuroSMM set, 635/667 nm fluorescence, primary screen (AID 1119); details: small-molecule microarray, higher = more signal, called active from +8 up or from −8 down;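 also: probe is the protein aXip251-270 applied at 1 µg/mL to compound-printed slides; binding of probe to printed compounds measured as 667 nm fluorescence plus signal to noise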
[2] = probe aNOTCH3 binding on compound microarray – biochemical, small-molecule microarray, 635/667 nm fluorescence, primary screen (AID 1120); details: higher = more signal;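 also: probe is a biotin-tagged antibody raised against NOTCH3 rather than NOTCH3 protein; score merges spot fluorescence near 667 nm with spot signal to noise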
[3] = probe aNOTCH2 binding on compound microarray – biochemical, small-molecule microarray, 635/667 nm fluorescence, primary screen (AID 1121); details: higher = more signal;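 also: score merges feature fluorescence read at 667 nm with its signal to noise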
[4] = target: Carbonic anhydrase 2 (Homo sapiens) (UniProt P00918); assay: compounds binding carbonic anhydrase 2 – biochemical, small-molecule microarray, Alexa647-labelled CAII, profiling panel (AID 1122); details: CAII-A647 binding fluorescence, higher = more signal
[5] = COS7 lysate on small-molecule microarray, probe aHis, 635 nm (AID 1123); details: COS7 cell lysate, fluorescence, higher = more signal;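 also: z-score combines 667nm fluorescence intensity with signal-to-noise per printed compound spot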
[6] = probe aLAP1 signal on lysate-treated microarray – cell lysate, small-molecule microarray, COS7 lysate, primary screen (AID 1124); details: probe aLAP1, fluorescence, higher = more signal;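 also: lysate comes from COS7 cells expressing LAP1 and is applied at 0.3 µg/mL; score merges spot fluorescence near 667 nm with signal-to-noise over triplicate slides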
Sam68 (KHDRBS1) = assay: compounds binding KHDRBS1 protein – biochemical, small-molecule microarray, 635 nm fluorescence, primary screen (AID 1125); details: higher = more signal;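 also: score merges 667 nm channel intensity with signal to noise over triplicate slides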
[7] = tested on: Chordin-like protein 2 (CHRDL2); assay: compounds binding chordin-like 2 – biochemical, small-molecule microarray, 635 nm fluorescence, primary screen (AID 1126); details: fluorescence 635 nm, higher = more signal;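 also: printed compound slides probed with Chrdl2 protein at 4 µg/mL for 1 h at 4 C; score merges 667 nm emission intensity with signal to noise over three replicate slides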
[8] = target: Concanavalin-A (Canavalia ensiformis) (UniProt P02866); assay: compounds binding concanavalin A lectin – biochemical, small-molecule microarray, Alexa647 label, 635 nm, artefact control for SMM control protein annotation, primary screen (AID 1127); details: ConA-A647 binding fluorescence, higher = more signal;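 also: z combines 667 nm emission intensity with signal-to-noise across three replicate slides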
[9] = compounds binding Alexa647 anti-His antibody – biochemical, small-molecule microarray, 635 nm fluorescence, artefact control for SMM control protein annotation, primary screen (AID 1128); details: higher = more signal;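 also: score merges feature fluorescence with signal-to-noise for each printed compound spot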
[10] = tested on: Human papillomavirus type 1a E7 protein (residues 1-88); assay: HPV1a E7 small-molecule binders, primary screen, biochemical, small-molecule microarray, residues 1-88, 635 nm (AID 1129); details: small-molecule microarray binding, fluorescence 635 nm; higher = more signal
[11] = target: Focal adhesion kinase 1 (Homo sapiens) (UniProt Q05397); assay: PTK2 protein binding on printed compound slides – biochemical, small-molecule microarray, 635/667 nm fluorescence, BSA, DTT, primary screen (AID 1130); details: 635 nm fluorescence, higher = more signal;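 also: composite of spot emission at 667 nm and signal to noise over triplicate slides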
[12] = tested on: Fibrinogen (Alexa647-labelled); assay: Alexa647-fibrinogen binding to printed small molecules – biochemical, small-molecule microarray, 635/667 nm fluorescence, artefact control for SMM control-protein annotation, profiling panel (AID 1131); details: fibrinogen-A647 binding fluorescence, higher = more signal;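 also: z-score merges 667 nm fluorescence with per-spot signal-to-noise over triplicate slides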
[13] = target: Follistatin (Homo sapiens) (UniProt P19883); assay: FST protein binding to printed compounds – biochemical, small-molecule microarray, 635/667 nm fluorescence, primary screen (AID 1132); details: 635 nm fluorescence, higher = more signal
[14] = target: Fibroblast growth factor 2 (Homo sapiens) (UniProt P09038); assay: basic fibroblast growth factor binding to printed compounds – biochemical, small-molecule microarray, 635/667 nm fluorescence, primary screen (AID 1133); details: FGF2, fluorescence 635/667, higher = more signal
[15] = JC-1 mitochondrial potential readout, lung cancer cells – cell-based, A549, JC-1 fluorescence, basal, 24 h, 100 nL, profiling panel (AID 1138); details: higher = more signal;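 also: A549 lung adenocarcinoma cells under basal conditions with no added stimulus; test concentration not given here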
Lefty1 = Lefty1 protein binding to printed compounds – biochemical, small-molecule microarray, 635/667 nm fluorescence, primary screen (AID 1139); details: fluorescence 635/667, higher = more signal
[16] = tested on: wheat germ agglutinin (Triticum aestivum), Alexa647-labelled; assay: Alexa647-WGA lectin binding to printed small molecules – biochemical, small-molecule microarray, 635/667 nm fluorescence, artefact control for SMM control-protein annotation, profiling panel (AID 1140); details: WGA-A647 binding, 635 nm fluorescence, higher = more signal;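 also: score merges 667 nm feature emission with signal to noise over triplicate slides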
[17] = target: Luciferin 4-monooxygenase (Photinus pyralis) (UniProt P08659); assay: inhibition of purified Photinus pyralis luciferase – biochemical, luminescence, purified enzyme, 2006 set, primary screen (AID 1141); details: purified firefly luciferase, SteadyGlo luminescence, 30 min; higher = more signal, called active from +8 up or from −8 down;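 also: cell-free assay with purified firefly luciferase at 100 ng per well in PBS; test concentration not given here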
Chain of Luciferin 4-monooxygenase (Photinus pyralis) (P08659 whole entry, looked up): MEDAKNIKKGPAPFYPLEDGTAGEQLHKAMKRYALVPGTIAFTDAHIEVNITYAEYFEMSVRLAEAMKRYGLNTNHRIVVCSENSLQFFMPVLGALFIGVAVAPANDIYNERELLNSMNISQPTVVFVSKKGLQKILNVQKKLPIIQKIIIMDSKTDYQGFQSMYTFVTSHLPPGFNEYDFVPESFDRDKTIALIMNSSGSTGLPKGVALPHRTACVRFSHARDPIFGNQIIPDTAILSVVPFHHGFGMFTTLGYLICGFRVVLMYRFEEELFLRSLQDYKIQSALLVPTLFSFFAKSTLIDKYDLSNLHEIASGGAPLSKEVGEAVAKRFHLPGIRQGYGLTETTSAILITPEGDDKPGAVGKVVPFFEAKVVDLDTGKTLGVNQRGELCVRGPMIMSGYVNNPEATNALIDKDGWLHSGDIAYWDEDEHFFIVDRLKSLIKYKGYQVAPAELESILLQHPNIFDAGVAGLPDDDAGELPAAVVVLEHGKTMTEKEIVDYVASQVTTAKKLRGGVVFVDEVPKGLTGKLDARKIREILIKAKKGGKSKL

Chain of Focal adhesion kinase 1 (Homo sapiens) (Q05397 whole entry, looked up): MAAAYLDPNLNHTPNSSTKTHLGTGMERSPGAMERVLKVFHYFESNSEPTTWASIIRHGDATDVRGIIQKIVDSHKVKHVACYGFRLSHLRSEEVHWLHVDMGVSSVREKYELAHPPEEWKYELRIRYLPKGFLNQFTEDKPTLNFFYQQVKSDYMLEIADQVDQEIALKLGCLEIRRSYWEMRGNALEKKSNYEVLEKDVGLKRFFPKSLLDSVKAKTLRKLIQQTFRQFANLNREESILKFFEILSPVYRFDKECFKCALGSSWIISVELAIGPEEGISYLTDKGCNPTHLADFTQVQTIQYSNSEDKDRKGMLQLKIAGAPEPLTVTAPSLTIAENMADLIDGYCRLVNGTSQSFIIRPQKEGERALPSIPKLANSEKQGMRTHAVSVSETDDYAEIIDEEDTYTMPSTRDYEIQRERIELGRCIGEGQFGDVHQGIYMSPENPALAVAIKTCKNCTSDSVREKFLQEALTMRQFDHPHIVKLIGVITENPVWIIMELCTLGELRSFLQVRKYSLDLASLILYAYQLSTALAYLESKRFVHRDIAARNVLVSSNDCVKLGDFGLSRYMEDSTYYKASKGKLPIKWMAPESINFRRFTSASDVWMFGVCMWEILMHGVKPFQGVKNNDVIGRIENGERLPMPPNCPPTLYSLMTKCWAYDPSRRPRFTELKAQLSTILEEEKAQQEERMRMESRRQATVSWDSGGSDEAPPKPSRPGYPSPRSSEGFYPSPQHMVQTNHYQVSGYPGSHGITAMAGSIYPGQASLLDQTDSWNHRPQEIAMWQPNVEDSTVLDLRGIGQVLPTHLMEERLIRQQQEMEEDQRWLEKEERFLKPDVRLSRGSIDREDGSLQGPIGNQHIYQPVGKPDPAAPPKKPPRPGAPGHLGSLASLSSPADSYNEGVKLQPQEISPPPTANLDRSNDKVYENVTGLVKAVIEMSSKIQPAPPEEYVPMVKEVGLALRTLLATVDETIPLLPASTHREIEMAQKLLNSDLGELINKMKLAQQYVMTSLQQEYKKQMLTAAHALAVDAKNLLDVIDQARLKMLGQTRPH
Chain of Follistatin (Homo sapiens) (P19883 whole entry, looked up): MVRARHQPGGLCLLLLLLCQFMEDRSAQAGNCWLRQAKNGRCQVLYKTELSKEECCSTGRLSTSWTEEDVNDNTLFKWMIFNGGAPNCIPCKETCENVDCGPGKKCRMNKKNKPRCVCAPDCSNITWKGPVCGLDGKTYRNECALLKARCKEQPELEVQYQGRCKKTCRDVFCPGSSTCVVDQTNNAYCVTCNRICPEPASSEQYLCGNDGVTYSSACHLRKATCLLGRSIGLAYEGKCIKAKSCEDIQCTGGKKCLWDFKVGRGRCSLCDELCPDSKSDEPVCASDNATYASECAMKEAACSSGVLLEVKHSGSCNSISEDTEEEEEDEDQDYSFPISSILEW
Chain of Albumin (Bos taurus) (P02769 whole entry, looked up): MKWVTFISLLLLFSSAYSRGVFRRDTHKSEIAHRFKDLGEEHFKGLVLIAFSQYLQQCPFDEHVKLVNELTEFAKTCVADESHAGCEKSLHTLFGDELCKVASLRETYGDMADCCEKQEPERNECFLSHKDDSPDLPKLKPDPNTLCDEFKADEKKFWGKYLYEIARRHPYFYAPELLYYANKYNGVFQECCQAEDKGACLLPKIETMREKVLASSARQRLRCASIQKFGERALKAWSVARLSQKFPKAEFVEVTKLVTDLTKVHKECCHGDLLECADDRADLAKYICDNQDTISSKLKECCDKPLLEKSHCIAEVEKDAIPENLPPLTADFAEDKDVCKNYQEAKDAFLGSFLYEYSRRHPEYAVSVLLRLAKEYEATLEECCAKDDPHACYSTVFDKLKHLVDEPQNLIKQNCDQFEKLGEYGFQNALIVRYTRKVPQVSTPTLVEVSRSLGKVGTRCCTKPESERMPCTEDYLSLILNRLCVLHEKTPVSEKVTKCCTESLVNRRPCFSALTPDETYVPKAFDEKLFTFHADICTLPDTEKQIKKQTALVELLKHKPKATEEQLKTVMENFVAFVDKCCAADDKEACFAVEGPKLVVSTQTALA
Chain of Concanavalin-A (Canavalia ensiformis) (P02866 whole entry, looked up): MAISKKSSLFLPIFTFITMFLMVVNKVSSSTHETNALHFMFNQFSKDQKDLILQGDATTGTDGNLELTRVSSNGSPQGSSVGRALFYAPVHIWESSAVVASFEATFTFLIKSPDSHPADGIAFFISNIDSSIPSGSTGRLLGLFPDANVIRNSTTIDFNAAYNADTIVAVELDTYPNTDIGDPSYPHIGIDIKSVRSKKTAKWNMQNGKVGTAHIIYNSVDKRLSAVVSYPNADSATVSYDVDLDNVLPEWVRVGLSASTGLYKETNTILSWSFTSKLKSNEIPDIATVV
Chain of Fibroblast growth factor 2 (Homo sapiens) (P09038 whole entry, looked up): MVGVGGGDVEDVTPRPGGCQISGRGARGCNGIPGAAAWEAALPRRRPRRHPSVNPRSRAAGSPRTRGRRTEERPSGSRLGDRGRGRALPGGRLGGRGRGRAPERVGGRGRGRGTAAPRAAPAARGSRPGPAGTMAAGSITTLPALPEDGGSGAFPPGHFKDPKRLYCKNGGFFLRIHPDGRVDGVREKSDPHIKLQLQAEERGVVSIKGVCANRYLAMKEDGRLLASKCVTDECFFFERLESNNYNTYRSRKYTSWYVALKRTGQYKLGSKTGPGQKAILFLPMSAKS

Row | SMILES | composite z-score (Albumin (Bos taurus)) | composite Z-score [1] | composite z-score [2] | composite z-score [3] | composite z-score [4] | composite z-score [5] | composite z-score [6] | composite z-score (Sam68 (KHDRBS1)) | composite z-score [7] | composite z-score [8] | composite z-score [9] | composite z-score [10] | composite z-score [11] | composite z-score [12] | composite z-score [13] | composite z-score [14] | z-score [15] | composite z-score (Lefty1) | composite z-score [16] | z-score [17]
1 | CCOC(=O)C1=C[C@@H](C(C)(C)C)N(S(=O)(=O)c2ccc(C)cc2)[C@H]1c1ccccc1Cl | 0.981 | 0.102 (inactive) | 0.0203 | 0.0423 | 0.223 | 1.72 | 0.472 | 1.32 | -0.584 | 1.12 | 1.31 | 1.2 | 0.393 | 0.776 | 0.953 | 0.119 | 3.94 | 0.386 | 1.18 | 0.927 (inactive)
2 | C=CCNC(=O)[C@H]1[C@@H]2C(=O)O[C@@H](c3ccccc3)[C@@H](c3ccccc3)N2[C@@H](c2ccc(O)cc2)[C@]12C(=O)Nc1ccc(C#CC3=CCCCC3)cc12 | 0.135 | -0.121 (inactive) | -0.119 | 0.23 | 0.416 | 1.52 | 0.573 | 1.11 | 0.62 | 1.12 | 1.3 | 1.02 | 0.0897 | 0.531 | 0.886 | 0.355 | 0.88 | 0.916 | 0.622 | 0.0736 (inactive)
3 | [N-]=[N+]=NCc1ccccc1C[C@]1(C(=O)NCc2ccccc2)N=C(c2ccc(OCCCO)cc2)O[C@H]1c1ccccc1CN=[N+]=[N-] | 0.735 | 0.597 (inactive) | 0.192 | 0.0522 | 0.727 | 2.67 | 0.478 | 0.839 | -0.324 | 0.958 | 1.75 | 0.986 | 0.586 | 0.91 | 0.821 | -0.31 | 0.064 | -0.503 | 0.328 | -1.16 (inactive)
4 | C=CCNC(=O)[C@H]1[C@@H]2C(=O)O[C@@H](c3ccccc3)[C@@H](c3ccccc3)N2[C@@H](c2ccccc2OCCO)[C@]12C(=O)N(C(=O)OCCOC)c1ccccc12 | 0.813 | -0.104 (inactive) | -0.161 | -0.153 | 0.567 | 1.96 | 0.883 | 1.21 | 0.414 | 1.13 | 1.23 | 1.22 | 0.706 | 0.887 | 0.465 | 0.849 | -0.276 | 0.583 | 1.07 | 0.206 (inactive)
5 | COC(=O)[C@@]1(Cc2ccc(OC)cc2)[C@H]2c3cc(C(=O)N(C)C)n(Cc4ccsc4Br)c3C[C@H]2CN1C(=O)c1ccccc1 | 0.968 | -0.362 (inactive) | 0.69 | 0.371 | 0.898 | 1.65 | 0.107 | 0.399 | -0.0018 | 0.852 | 1.74 | 1.09 | 0.957 | 0.862 | -0.244 | -0.29 | 0.292 | -0.538 | 0.669 | 1.05 (inactive)
6 | CC(C)CNC(=O)[C@@H]1c2ccccc2C(=O)N(C(C)C)[C@H]1c1ccc(CO)cc1 | 0.121 | 0.337 (inactive) | -0.153 | -0.0454 | 0.757 | 0.435 | 1.25 | -0.463 | 0.0021 | -1.56 | -0.306 | -0.341 | -0.155 | -1.18 | 0.659 | 0.427 | 0.484 | -0.481 | 0.775 | -0.207 (inactive)
7 | C#CCN(C/C=C/c1ccccc1)[C@H](CO[Si](C)(C)C(C)(C)C)c1ccccc1 | 0.491 | -0.12 (inactive) | -0.125 | -0.229 | -0.33 | -0.0873 | 0.0021 | 0.102 | -0.167 | -0.111 | 0.953 | -0.786 | 0.329 | -0.759 | -0.0993 | -0.187 | -2.21 | 0.178 | -0.0631 | 0.43 (inactive)
8 | O=C1O[C@@H](c2ccccc2)[C@@H](c2ccccc2)N2[C@@H](c3ccc(O)cc3)[C@]3(C(=O)Nc4ccc(C#CC5=CCCCC5)cc43)[C@@H](C(=O)N3CCCCCCC3)[C@H]12 | 0.508 | 2.78 (inactive) | 1.24 | 0.276 | 0.589 | 2.97 | 1.85 | 1.29 | 0.543 | 0.702 | 1.22 | 1.06 | 0.277 | 0.836 | 1.4 | 1.19 | 1.26 | 1.29 | 1.32 | -3.18 (inactive)
9 | COCCOC(=O)N1C(=O)[C@@]2(c3cc(C#CCC(C(=O)OC)C(=O)OC)ccc31)[C@H](C(=O)N1CCc3cc(OC)c(OC)cc3C1)[C@H]1C(=O)O[C@H](c3ccccc3)[C@H](c3ccccc3)N1[C@@H]2c1ccc(O)cc1 | -0.129 | 0.131 (inactive) | 0.23 | -0.0715 | 0.213 | 1.72 | 0.617 | 1.17 | 1.05 | 0.919 | 1.82 | 1.21 | 0.221 | 0.787 | 1.36 | 1.59 | -0.132 | 1.11 | 1.05 | 1.01 (inactive)
10 | C=CCC(OC(C)=O)[C@@H]1[C@@H](N(Cc2cc3ccccc3o2)C(=O)Cc2ccc(OC)cc2)c2cc(OCCCO)ccc2N1C(=O)Cc1ccc2ccccc2c1 (stereo not given in full) | 0.402 | -0.374 (inactive) | -0.0391 | -0.0424 | -0.061 | 0.491 | -0.185 | -0.235 | -0.563 | 0.3 | 0.305 | -0.866 | 0.102 | 0.136 | 0.279 | -0.662 | 0.432 | -0.173 | 0.116 | -0.1 (inactive)
11 | CC(C)N1CC=CC23O[C@@H]4C=CCCOC(=O)C4[C@H]2C(=O)N(CCCCCO)[C@@H]3C1=O (stereo not given in full) | 0.62 | 0.23 (inactive) | -0.214 | -0.153 | 0.853 | 0.19 | 0.543 | -0.411 | -0.654 | 0.878 | 3 | -0.349 | -0.133 | 0.834 | -1.21 | -0.886 | 1.34 | -0.376 | 0.717 | 0.0137 (inactive)
